From PubChem
Rab2 wt GTP: modulators of GTP binding to Rab2A wildtype, primary screen, biochemical, dog, bead-based flow cytometry, multiplex. 190,000 tested, 0.19% active. AID 760, 2007. Ras-related protein Rab-2A (Canis lupus familiaris), P61105. GTP binding activity, % at 10 µM. GST-Rab2 wt beads, Bodipy-GTP binding;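 active = GTP binding activity at least 20 points away from 100%, either lowered or raised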;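 also: 0% = beads with excess unlabeled GTP and 100% = no-compound control corrected for plate trend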
HRas wt GTP: modulators of GTP binding to HRas wildtype, primary screen, biochemical, bead-based flow cytometry, multiplex; GTPase HRas (Homo sapiens), P01112; GST-Ras wt beads, Bodipy-FL-GTP binding; actives lie on both sides; GTP binding activity, % at 10 µM; 190,000 tested, 0.14% active; AID 759, 2007;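 active = GTP binding activity at least 20% away from the 100% baseline, either lowered as inhibitor or raised as activator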;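 also: 0% = unlabeled GTP competition control and 100% = no-compound control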
Target sequence (P01112 whole entry, looked up): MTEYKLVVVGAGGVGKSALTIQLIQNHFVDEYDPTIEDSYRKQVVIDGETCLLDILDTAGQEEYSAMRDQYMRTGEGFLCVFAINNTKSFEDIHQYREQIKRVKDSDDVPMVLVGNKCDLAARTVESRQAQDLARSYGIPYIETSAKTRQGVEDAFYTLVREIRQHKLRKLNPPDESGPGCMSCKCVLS
Rac1 act GTP bind: GTP binding modulators of activated mutant Rac1, primary screen, biochemical, bead-based flow cytometry, multiplex, fluorescent GTP; Ras-related C3 botulinum toxin substrate 1 (Homo sapiens), P63000; GST-Rac1 activated beads; actives lie on both sides; 100% means binding = to untreated wells; percent activity (GTP binding), % at 10 µM; 190,000 tested, 0.11% active; AID 764, 2007;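 active = GTP binding at least 20 percentage points away from the 100% baseline, in either direction, so actives lie on both sides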
Cdc42 wt GTP: modulators of GTP binding to wildtype Cdc42, primary screen, biochemical, multiplex bead flow cytometry, Bodipy-GTP. Cell division control protein 42 homolog (Homo sapiens), P60953. GST-Cdc42 beads; actives lie on both sides. percent activity (GTP binding), % at 10 µM. 190,000 tested, 0.2% active. AID 761, 2007;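 active = percent activity GTP binding at least 20 points away from the 100% baseline, either down as inhibitor or up as activator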;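 also: median bead fluorescence of bound Bodipy-FL-GTP at 100 nM; 0% = excess unlabeled GTP control and 100% = no compound control; below 100% means less GTP binding so inhibitor and above means activator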
Target sequence (P60953 whole entry, looked up): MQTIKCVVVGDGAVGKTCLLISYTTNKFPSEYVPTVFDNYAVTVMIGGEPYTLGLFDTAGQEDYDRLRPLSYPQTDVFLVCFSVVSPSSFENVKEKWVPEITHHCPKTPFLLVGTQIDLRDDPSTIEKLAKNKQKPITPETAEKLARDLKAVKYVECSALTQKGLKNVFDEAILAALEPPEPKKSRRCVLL
Rab7 wt modul: modulators of GTP binding to Rab7, primary screen, biochemical, wildtype, multiplex bead flow cytometry. Rab7 GTPase wild type (dog), Bodipy-FL-GTP binding. GST-Rab7 beads, fluorescent GTP binding; actives lie on both sides; untreated = 100%, excess cold GTP = 0%. GTP binding activity (percent of control), % at 10 µM. 190,000 tested, 0.055% active. AID 758, 2007;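 active = fluorescent GTP binding to Rab7 beads changed by at least 20 points from the 100% baseline, either direction, mostly lower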;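 also: median green fluorescence of bound Bodipy-FL-GTP per Rab7 bead population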
Rac1 wt modul: wildtype Rac1 GTP binding modulators, primary screen, biochemical, GST-Rac1 beads, flow cytometry, multiplex | fluorescent GTP binding; actives lie on both sides; 0 = cold GTP competed, 100 = untreated | GTP binding activity (% of control), % at 10 µM | Ras-related C3 botulinum toxin substrate 1 (Homo sapiens), P63000 | AID 757, 2007 | 190,000 tested, 0.27% active;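 active = GTP binding activity at least 20 points away from the 100% control level, either lower or higher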
* marks the source's active call; other numbers are inactive results; [ ] = remark or other dose. Compounds with a hit are over-represented: about 0.37% of the library has one in this group of screens.

SMILES | Rab2 wt GTP | HRas wt GTP | Rac1 act GTP bind | Cdc42 wt GTP | Rab7 wt modul | Rac1 wt modul
Cc1ccc(-n2c(C)nn(Cc3ccc([N+](=O)[O-])cc3)c2=O)cc1 | 98.0 | 101.0 | 95.0 | 94.0 | 103.0 | 99.0
Cc1cc(OCc2nnc(SC(C)C(=O)O)n2Cc2ccccc2)ccc1Cl (stereo not given) | 96.0 | 96.0 | 91.0 | 96.0 | 99.0 | 97.0
CC1CCCN(c2ccc3nc4ccccc4c(=O)n3n2)C1 (stereo not given) | 81.0 | 80.0 | 87.0 | 84.0 | 96.0 | 78.0*
Cc1nnc(NC(=O)CSc2ccc3nnc(-c4ccccn4)n3n2)s1 | 93.0 | 97.0 | 94.0 | 92.0 | 104.0 | 98.0
Oc1ccc(/C=N/Nc2nc(-c3ccc(Cl)cc3)cc(C(F)(F)F)n2)cc1 | 98.0 | 99.0 | 98.0 | 100.0 | 100.0 | 102.0
CCNC(=S)N=Nc1c(O)[nH]c2ccc([N+](=O)[O-])cc12 | 65.0* | 67.0* | 80.0 | 65.0* | 83.0 | 58.0*
Cc1ccn2c(NCc3ccc4c(c3)OCO4)c(-c3ccc(O)cc3)nc2c1 | 100.0 | 91.0 | 112.0 | 145.0*[activator] | 82.0 | 135.0*[activator]
CCN(CC)c1ccc(-c2nc3cnccn3c2NC2CCCC2)cc1 | 100.0 | 102.0 | 97.0 | 98.0 | 100.0 | 101.0
O=C(CSc1ccc2nnc(-c3ccncc3)n2n1)Nc1nccs1 | 80.0 | 83.0 | 86.0 | 79.0* | 86.0 | 71.0*
NC(=S)N=Nc1c(O)[nH]c2c(Br)cc(Br)cc12 | 74.0* | 75.0* | 84.0 | 75.0* | 93.0 | 71.0*
CSc1nnc(C)c(/C=C/Nc2ccc(F)cc2)n1 | 94.0 | 94.0 | 94.0 | 93.0 | 94.0 | 89.0
Cc1cc(C)cc(-n2ccnc2SCC(=O)O)c1 | 94.0 | 93.0 | 92.0 | 94.0 | 97.0 | 94.0
Cc1noc(C)c1COc1cccc(C(=O)NCc2ccccc2Cl)c1 | 69.0* | 52.0* | 74.0* | 71.0* | 67.0* | 72.0*
CCn1c(SCC(=O)O)nnc1-c1cccnc1 | 96.0 | 98.0 | 97.0 | 98.0 | 106.0 | 101.0
CCOC(=O)C(C(=O)OCC)c1cc(Br)c2noc3c2c1C(=O)c1ccccc1-3 | 99.0 | 96.0 | 89.0 | 103.0 | 102.0 | 94.0
N#C/C(=C/c1ccc(-c2cc(C(=O)O)cc(C(=O)O)c2)o1)c1nc2ccccc2s1 | 67.0* | 75.0* | 77.0* | 71.0* | 86.0 | 70.0*
CCOc1ccc2nc(SCc3ccc(CC(=O)O)cc3)c(C#N)cc2c1 | 74.0* | 84.0 | 76.0* | 71.0* | 88.0 | 82.0
O=C(CCc1nc2ccccc2c(=O)[nH]1)OCC(=O)N1CCc2ccccc21 | 98.0 | 98.0 | 95.0 | 97.0 | 106.0 | 101.0
C(#Cc1ccccc1)C[N+]1(CC#Cc2ccccc2)CCCC1 | 102.0 | 103.0 | 98.0 | 103.0 | 104.0 | 103.0
O=C(N/N=C/c1ccc([N+](=O)[O-])o1)c1cn(-c2ccccc2)nc1-c1ccc(Cl)cc1 | 82.0 | 81.0 | 86.0 | 81.0 | 98.0 | 79.0*
Cc1ccc(CS(=O)(=O)c2ccccc2-c2nnc(-c3ccc(Cl)cc3)o2)cc1 | 86.0 | 80.0 | 90.0 | 93.0 | 77.0* | 93.0
Cc1ccc2c(c1)c1nnc(SCC(=O)Nc3cccc(Cl)c3C)nc1n2CC(=O)O | 83.0 | 82.0 | 83.0 | 82.0 | 89.0 | 74.0*
CCN(CC)S(=O)(=O)c1ccc2c(c1)c(=O)c(C(=O)N1CCc3ccccc3C1)cn2C | 118.0 | 119.0 | 109.0 | 115.0 | 116.0 | 132.0*[activator]
Cc1ccc(-c2cc(C(=O)N3CCN(c4ncccn4)CC3)c3cc(Br)ccc3n2)o1 | 97.0 | 96.0 | 95.0 | 96.0 | 104.0 | 99.0
OC(CN1CCN(Cc2ccc3c(c2)OCO3)CC1)c1c[nH]c2ccccc12 (stereo not given) | 107.0 | 107.0 | 105.0 | 116.0 | 94.0 | 122.0*[activator]
SMILES | Rab2 wt GTP | HRas wt GTP | Rac1 act GTP bind | Cdc42 wt GTP | Rab7 wt modul | Rac1 wt modul
CCOc1ccc2ccccc2c1/C=N/n1cncn1 | 102.0 | 100.0 | 104.0 | 115.0 | 98.0 | 130.0*[activator]
NC(=S)N=Nc1c(O)[nH]c2ccccc12 | 84.0 | 86.0 | 96.0 | 92.0 | 95.0 | 87.0
CC(C)CCn1c(CN2CCN(Cc3ccccc3)CC2)nc2c1c(=O)n(C)c(=O)n2C | 123.0*[activator] | 116.0 | 120.0*[activator] | 156.0*[activator] | 105.0 | 159.0*[activator]
C(=N/N1CCN(c2ccccc2)CC1)/c1ccncc1 | 94.0 | 95.0 | 95.0 | 93.0 | 97.0 | 97.0
Nc1c(S(=O)(=O)c2cccs2)c2nc3ccccc3nc2n1/N=C/c1cccc(O)c1 | 46.0* | 47.0* | 64.0* | 45.0* | 73.0* | 64.0*
Cc1cc(-c2nn(-c3ccccc3F)cc2CN(C)CC(O)CO)c(C)s1 (stereo not given) | 99.0 | 94.0 | 93.0 | 93.0 | 104.0 | 91.0
CC(NC(=S)Nc1ccccc1Cl)C(c1cccs1)N1CCCC1 (stereo not given) | 96.0 | 97.0 | 99.0 | 100.0 | 96.0 | 101.0
Cc1cc(C)n(CC(C)NCc2cn[nH]c2-c2ccc(C)c(C)c2)n1 (stereo not given) | 98.0 | 97.0 | 97.0 | 100.0 | 103.0 | 99.0
Cc1ccccc1NC(=O)COC(=O)c1ccc(S(C)(=O)=O)c([N+](=O)[O-])c1 | 94.0 | 91.0 | 82.0 | 83.0 | 99.0 | 92.0
CC1Cc2ccccc2N1S(=O)(=O)c1cccc(C(=O)NCCCO)c1 (stereo not given) | 112.0 | 108.0 | 108.0 | 113.0 | 110.0 | 123.0*[activator]
O=C(O)c1ccccc1OCCOc1ccccc1 | 130.0*[activator] | 123.0*[activator] | 132.0*[activator] | 138.0*[activator] | 123.0*[activator] | 157.0*[activator]
Cc1sc2ncnc(Sc3ccccc3C(=O)O)c2c1C | 134.0*[activator] | 124.0*[activator] | 132.0*[activator] | 137.0*[activator] | 122.0*[activator] | 145.0*[activator]
COc1cccc2c(SCC(=O)N/N=C/c3ccc(O)c(O)c3)cc(C)nc12 | 75.0* | 79.0* | 84.0 | 71.0* | 89.0 | 65.0*
COc1ccccc1Oc1ccccc1C(=O)O | 116.0 | 114.0 | 119.0 | 122.0*[activator] | 112.0 | 130.0*[activator]
O=C(/C(Cl)=C/Nc1ccc(Br)cn1)C(F)(F)F | 99.0 | 102.0 | 95.0 | 94.0 | 104.0 | 98.0
O=C(O)c1cccnc1SCc1ccccc1Cl | 118.0 | 116.0 | 121.0*[activator] | 122.0*[activator] | 115.0 | 131.0*[activator]
Cc1cc(-c2n[nH]c(=S)n2/N=C/C(Cl)=C/c2ccccc2)n[nH]1 | 85.0 | 77.0* | 85.0 | 92.0 | 77.0* | 85.0
